Pf apPOL inh – Pf-apPOL inhibitors, biochemical, fluorescence. Plasmodium falciparum apicoplast DNA polymerase (apPOL). Recombinant Pf-apPOL, molecular beacon fluorescence, 1.5 h. inhibition, % at 10 µM. 210,000 tested, 0.25% active
mHTT-CaM PPI inh – mutant huntingtin-calmodulin interaction inhibitors – biochemical, AlphaScreen, primary screen; P42858; AlphaScreen His-mHTT/GST-CaM binding, luminescence; inhibition, % at 15 µM; 190,000 tested, 3.6% active; AID 1671202, 2021;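 further: 0% = both proteins with DMSO and 100% = one protein alone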
Target sequence (P42858 whole entry, looked up, stated change not applied): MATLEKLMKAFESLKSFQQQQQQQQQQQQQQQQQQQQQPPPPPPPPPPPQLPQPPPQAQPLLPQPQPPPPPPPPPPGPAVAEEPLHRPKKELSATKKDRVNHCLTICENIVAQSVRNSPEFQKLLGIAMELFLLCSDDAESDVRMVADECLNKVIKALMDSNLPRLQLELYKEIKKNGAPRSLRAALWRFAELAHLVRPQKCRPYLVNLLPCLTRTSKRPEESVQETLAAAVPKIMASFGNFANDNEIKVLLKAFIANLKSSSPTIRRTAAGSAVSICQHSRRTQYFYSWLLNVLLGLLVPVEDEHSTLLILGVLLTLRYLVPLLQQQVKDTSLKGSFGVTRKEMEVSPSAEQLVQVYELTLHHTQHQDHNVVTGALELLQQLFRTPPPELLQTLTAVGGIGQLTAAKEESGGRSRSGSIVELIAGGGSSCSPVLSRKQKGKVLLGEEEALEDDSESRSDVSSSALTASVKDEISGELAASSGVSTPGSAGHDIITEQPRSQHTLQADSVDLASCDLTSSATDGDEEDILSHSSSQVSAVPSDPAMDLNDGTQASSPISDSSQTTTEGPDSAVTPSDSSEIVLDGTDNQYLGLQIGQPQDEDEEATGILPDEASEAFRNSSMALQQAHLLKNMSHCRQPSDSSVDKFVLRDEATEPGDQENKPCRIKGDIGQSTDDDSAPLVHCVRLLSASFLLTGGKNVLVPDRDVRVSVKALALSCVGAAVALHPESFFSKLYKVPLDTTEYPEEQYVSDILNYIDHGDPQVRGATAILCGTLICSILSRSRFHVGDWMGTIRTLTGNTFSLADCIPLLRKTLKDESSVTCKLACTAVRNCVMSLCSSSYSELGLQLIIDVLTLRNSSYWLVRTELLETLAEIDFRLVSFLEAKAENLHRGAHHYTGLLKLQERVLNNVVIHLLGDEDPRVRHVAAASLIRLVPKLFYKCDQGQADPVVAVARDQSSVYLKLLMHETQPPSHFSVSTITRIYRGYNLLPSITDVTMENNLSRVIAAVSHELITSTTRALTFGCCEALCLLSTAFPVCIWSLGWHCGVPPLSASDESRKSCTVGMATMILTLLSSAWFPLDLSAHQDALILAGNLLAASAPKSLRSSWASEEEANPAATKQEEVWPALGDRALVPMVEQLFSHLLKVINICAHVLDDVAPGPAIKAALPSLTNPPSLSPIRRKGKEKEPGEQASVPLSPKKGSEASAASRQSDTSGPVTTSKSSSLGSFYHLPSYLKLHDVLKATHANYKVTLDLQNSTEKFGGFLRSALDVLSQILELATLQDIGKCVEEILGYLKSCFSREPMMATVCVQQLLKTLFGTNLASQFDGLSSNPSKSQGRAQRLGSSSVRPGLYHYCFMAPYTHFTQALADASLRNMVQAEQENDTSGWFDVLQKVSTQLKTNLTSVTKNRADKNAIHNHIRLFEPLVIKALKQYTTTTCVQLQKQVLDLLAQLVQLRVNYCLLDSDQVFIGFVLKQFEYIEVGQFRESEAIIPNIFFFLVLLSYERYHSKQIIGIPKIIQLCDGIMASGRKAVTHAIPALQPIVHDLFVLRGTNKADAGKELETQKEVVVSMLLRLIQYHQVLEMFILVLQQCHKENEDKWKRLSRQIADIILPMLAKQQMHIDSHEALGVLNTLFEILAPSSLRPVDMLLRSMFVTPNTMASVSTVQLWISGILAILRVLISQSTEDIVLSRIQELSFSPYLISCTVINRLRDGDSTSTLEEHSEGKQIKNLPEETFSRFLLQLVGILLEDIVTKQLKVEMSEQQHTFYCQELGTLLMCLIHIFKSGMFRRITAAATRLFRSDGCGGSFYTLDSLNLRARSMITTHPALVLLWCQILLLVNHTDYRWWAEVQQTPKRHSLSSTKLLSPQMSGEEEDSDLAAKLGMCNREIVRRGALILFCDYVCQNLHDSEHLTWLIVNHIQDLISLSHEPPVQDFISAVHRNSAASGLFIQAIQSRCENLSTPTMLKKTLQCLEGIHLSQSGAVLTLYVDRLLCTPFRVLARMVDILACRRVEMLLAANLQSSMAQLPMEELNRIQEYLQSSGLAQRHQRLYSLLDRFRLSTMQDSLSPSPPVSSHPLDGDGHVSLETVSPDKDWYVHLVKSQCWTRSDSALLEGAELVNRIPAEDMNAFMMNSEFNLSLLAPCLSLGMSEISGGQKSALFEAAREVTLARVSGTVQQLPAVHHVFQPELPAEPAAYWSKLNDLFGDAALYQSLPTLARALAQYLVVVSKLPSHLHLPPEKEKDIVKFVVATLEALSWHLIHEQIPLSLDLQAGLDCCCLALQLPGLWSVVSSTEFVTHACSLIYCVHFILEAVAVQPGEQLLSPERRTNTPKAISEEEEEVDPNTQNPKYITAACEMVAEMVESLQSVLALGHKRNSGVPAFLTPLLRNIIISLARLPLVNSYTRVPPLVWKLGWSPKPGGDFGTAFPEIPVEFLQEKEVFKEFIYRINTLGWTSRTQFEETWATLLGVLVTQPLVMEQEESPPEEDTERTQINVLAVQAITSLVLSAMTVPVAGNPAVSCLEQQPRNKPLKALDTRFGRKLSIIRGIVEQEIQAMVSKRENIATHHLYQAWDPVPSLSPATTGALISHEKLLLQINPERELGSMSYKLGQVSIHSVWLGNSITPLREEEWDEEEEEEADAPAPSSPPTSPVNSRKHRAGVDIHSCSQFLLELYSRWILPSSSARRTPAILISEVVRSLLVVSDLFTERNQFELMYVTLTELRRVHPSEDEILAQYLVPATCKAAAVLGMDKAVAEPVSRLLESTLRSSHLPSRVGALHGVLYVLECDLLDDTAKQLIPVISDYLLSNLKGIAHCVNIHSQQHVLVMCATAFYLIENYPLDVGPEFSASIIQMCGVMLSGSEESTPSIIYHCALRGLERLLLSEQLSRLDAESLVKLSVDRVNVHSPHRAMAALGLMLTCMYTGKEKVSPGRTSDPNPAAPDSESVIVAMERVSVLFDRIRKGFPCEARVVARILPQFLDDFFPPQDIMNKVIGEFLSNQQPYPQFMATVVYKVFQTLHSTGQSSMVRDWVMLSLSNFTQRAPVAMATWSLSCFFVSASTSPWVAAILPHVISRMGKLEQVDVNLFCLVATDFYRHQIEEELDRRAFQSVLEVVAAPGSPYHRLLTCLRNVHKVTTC
The depositor's hits bear a star; nt = no result shown. Only some compounds are listed: those with a hit (about 3.5% of all), similar ones and a draw of the others. No stated cut-off is given here; in the data, active means inhibition above about 50%; inactive means the rest.

SMILES | Pf apPOL inh | mHTT-CaM PPI inh
Fc1cccc(CN2CCCCC2c2nc(-c3cccnc3)no2)c1 (stereo not drawn) | 1 | 18
Cc1ccccc1N(CC(=O)NCc1ccco1)S(C)(=O)=O | 65* | 2
COc1ccc(-c2nc3cccnc3n2C2CCN(C(=O)NCc3cccc(F)c3)C2)cc1 (stereo not drawn) | -7 | 41
OCC[n+]1c(-c2ccc(Br)cc2)csc1Nc1ccccc1 | -12 | 88*
COc1ccc(OCC2c3cc(OC)c(OC)cc3CCN2C(=O)c2ccc(OC)cc2)cc1 (stereo not drawn) | -1 | 57*
CCOc1ccccc1C(=O)NCC(C)(O)COC (stereo not drawn) | -4 | -13
Cc1ccc(C2=NNC3(S2)C(=O)Nc2ccc(C)cc23)cc1 (stereo not drawn) | 0 | 100*
Cc1ccc2[nH]cc(CCN3CC(C(=O)NCc4ccc5c(c4)OCO5)CC3=O)c2c1 (stereo not drawn) | 2 | 25
CCCCC[C@H](C)N1C[C@H](COCc2ccccc2)Oc2cc(N3CC[C@@H](O)C3)ccc2S1(=O)=O | -19 | 92*
Oc1cccnc1N=Cc1cc(I)cc(I)c1O | -1 | 90*
C=CCSc1nnc2c(n1)OC(/C=C/c1ccco1)Nc1ccc(Br)cc1-2 (stereo not drawn) | 1 | 87*
COc1ccc(C=NNc2nc(C)cc(=O)[nH]2)c(OC)c1 | -3 | nt
COc1ccc(OC)c(NC(=O)Cc2ccc(OC)c(OC)c2)c1 | 86* | 10
O=C(c1ccc2c(c1)OCO2)N1CCc2c(nc3cc(-c4ccccc4)[nH]n3c2=O)C1 | -1 | -1
Cc1ccc(C)c(S(=O)(=O)NCCC2CCN(C(=O)c3ccccc3)CC2)c1 | 10 | 47
O=C(OCc1cn([C@H]2CN(Cc3cccs3)[C@@H](c3ccc(Cl)cc3)C[C@@H]2O)nn1)c1ccccc1 | -6 | 100*
COc1ccc(NC(=O)N2CCN(C)c3ccccc32)cc1 | -3 | 36
CC(C)(C)c1ccc(C(=O)N2CCC(=O)N([C@H](COCc3ccc(Cl)cc3)Cc3ccccc3)CC2)cc1 | -1 | 48
CCOc1ccc(N2C(=O)Nc3ccc(Br)cc3C2(O)C(=O)NC(C)C)cc1 (stereo not drawn) | -7 | 7
C(=Nc1ccc(Nc2ccccc2)cc1)c1ccccc1 | -1 | 86*
COc1ccc(OC)c(NS(=O)(=O)c2ccc(OC)c(Br)c2)c1 | -8 | 3
Nc1ccc([N+](=O)[O-])cc1C(=O)NNC(=O)c1ccco1 | 68* | nt
O=S(=O)(Nc1ccc(NS(=O)(=O)c2ccc(F)cc2)cc1)c1ccc(F)cc1 | -2 | 4
NS(=O)(=O)c1ccc(CNC(=O)Cc2csc(NC(=O)c3cccs3)n2)cc1 | -7 | 0
COc1ccc(N=Cc2[nH]c3ccc(Br)c(Cl)c3c2O)cc1 | -11 | 19
SMILES | Pf apPOL inh | mHTT-CaM PPI inh
COc1cccc(NC2=C(N3CCOCC3)C(=O)c3ccccc3C2=O)c1 | 14 | 38
Cn1c(=O)c(C(=O)NCc2ccc(Cl)cc2)nc2cccnc21 | -1 | 5
CC(=O)N1CCc2cc(Br)cc(S(=O)(=O)NCCc3ccc(C)cc3)c21 | -10 | 38
COc1ccc(C(=O)Nc2sc(C)c(C)c2C(N)=O)cc1Br | -5 | 0
COc1cccc2sc(N3CCN(c4ccccc4)CC3)nc12 | -18 | -15
O=[N+]([O-])C=Cc1c(-c2ccc3ccccc3c2)[nH]c2ccccc12 | -11 | nt
COc1ccc(NCc2ccccc2Br)cc1OC | 6 | 73*
Cc1cc2[nH]c(C(=O)Nc3cc(F)ccc3F)c(CN3CCOCC3)c2s1 | 33 | 26
O=S(=O)(NCCSCc1ccc(Cl)c(Cl)c1)c1ccc2c(c1)OCCO2 | -6 | 51*
CCN(Cc1ccccc1)S(=O)(=O)c1cc(C(=O)Nc2ccccc2Cl)ccc1F | -6 | -21
CCN(CC)c1ccc(/C=C2/C(=O)N(c3ccc(C)cc3)N=C2C)cc1 | -1 | 29
CCc1noc(-c2cccn2Cc2ccc(OC)c(F)c2)n1 | -1 | -29
O=C(Nc1ccc(N2CCOCC2)c(Cl)c1)c1ccccc1 | -156 | -7
O=C(CSc1nc2ccccc2o1)OCc1cc(-c2ccc(F)cc2F)on1 | 15 | -2
CCSc1ccc(Cc2nnc(NC(=O)c3ccc(S(=O)(=O)N(C)C)cc3)o2)cc1 | -253 | 61*
O=C(NCC1CCN(c2cc(-c3ccccn3)[nH]n2)CC1)c1ccc2c(c1)OCO2 | 2 | 37
O=[N+]([O-])c1ccc2c(N=Nc3ccc4ccccc4c3O)c(O)cc(S(=O)(=O)O)c2c1 | nt | 100*
Cc1nc(C)n(CC(O)COc2ccc(-c3ccccc3)cc2)n1 (stereo not drawn) | -10 | -8
COc1ccccc1CCC(=O)N1CCc2nc3cc(-c4ccccc4)[nH]n3c(=O)c2C1 | -1 | 3
CN(C)c1ccc(/C=C/C=C/c2cc[n+](C)cc2)cc1 | -14 | 60*
CN1CCN(c2cccc3c2S(=O)(=O)N[C@H](Cc2ccccc2)CO3)CC1 | -8 | -3
COc1ccc(/C=C2\SC(=O)N(c3ccccc3OC)C2=O)cc1 | -4 | 4
COc1ccc2[nH]cc(CCN3CC(C(=O)Nc4nc5ccc(C)cc5s4)CC3=O)c2c1 (stereo not drawn) | -2 | 56*
O=C(c1ccc(F)cc1F)N1CCC(n2nc(-c3ccsc3)ccc2=O)CC1 | -5 | 100*
COc1ccc(CN2CCc3nc(N4CCN(c5ccccc5)CC4)ncc3C2)cc1 | 0 | 33
SMILES | Pf apPOL inh | mHTT-CaM PPI inh
CC(=O)Oc1ccc2c(c1)OC(=Cc1ccccc1Br)C2=O | -6 | 0
OC(CN1CCCCC1)Cn1c2ccc(Br)cc2c2cc(Br)ccc21 (stereo not drawn) | -4 | nt
Cc1c(Cl)cccc1NC(=O)N1CC(C)Oc2ccccc21 (stereo not drawn) | -18 | -5
COc1cccc(C(=O)NC(c2ccc(OC)c(OC)c2)c2cc(Cl)c3cccnc3c2O)c1 (stereo not drawn) | -6 | 52*
CC(C)(C)[C@H]1CCC(=O)N([C@H](CSc2ccccc2)Cc2ccccc2)CC1 | -6 | 6
Cc1ccc(NC(=O)CN2C(=O)C(c3ccc(F)cc3)=NC23CCCCCC3)cc1 | -6 | 3
CCN(CC)C1C(=O)Nc2ccc(Cl)cc2C1c1ccccc1 (stereo not drawn) | 7 | 95*
COc1cc(OC)c(OC)cc1C=C1Oc2cc(OC(=O)C(C)(C)C)ccc2C1=O | -22 | -11
COc1ccc(CNC(=O)[C@@H]2CC=C[C@@H]3CCN(Cc4ccc(OC)c(OC)c4)C(=O)[C@@H]32)cc1 | -5 | 6
OC(COCCC12CC3CC(CC(C3)C1)C2)CN1CCN(c2ccccc2F)CC1 (stereo not drawn) | 5 | 53*
COc1ccc(Br)cc1C=C1Oc2cc(OCC(C)=O)ccc2C1=O | 4 | 3
COC(=O)c1ccc2occ(-c3oc4ccc(C(=O)OC)cc4c3O)c2c1 | -7 | 100*

Bioassay records from PubChem BioAssay.
